# In ChEMBL document CHEMBL5724796, “Tm Shift (DSF) assay results for EUbOPEN Chemogenomics Library” (2024):
# Residues, ends and D or L forms follow the SMILES beside them.
# Columns and labels:
# Conditions in all cases: Compound concentration 20.0 uM
# [1] = biological target: Tyrosine-protein kinase ABL1 (Homo sapiens) (UniProt P00519)
# [2] = biological target: Bromodomain-containing protein 4 (Homo sapiens) (UniProt O60885)
# [3] = biological target: Cyclin-dependent kinase 2 (Homo sapiens) (UniProt P24941)
# [4] = biological target: Casein kinase I isoform delta (Homo sapiens) (UniProt P48730)
# [5] = biological target: Glycogen synthase kinase-3 beta (Homo sapiens) (UniProt P49841)
# [6] = biological target: Mitogen-activated protein kinase 1 (Homo sapiens) (UniProt P28482)
# [7] = biological target: T1, Aurora kinase A (Homo sapiens) (UniProt O14965)
# T1 sequence (whole entry): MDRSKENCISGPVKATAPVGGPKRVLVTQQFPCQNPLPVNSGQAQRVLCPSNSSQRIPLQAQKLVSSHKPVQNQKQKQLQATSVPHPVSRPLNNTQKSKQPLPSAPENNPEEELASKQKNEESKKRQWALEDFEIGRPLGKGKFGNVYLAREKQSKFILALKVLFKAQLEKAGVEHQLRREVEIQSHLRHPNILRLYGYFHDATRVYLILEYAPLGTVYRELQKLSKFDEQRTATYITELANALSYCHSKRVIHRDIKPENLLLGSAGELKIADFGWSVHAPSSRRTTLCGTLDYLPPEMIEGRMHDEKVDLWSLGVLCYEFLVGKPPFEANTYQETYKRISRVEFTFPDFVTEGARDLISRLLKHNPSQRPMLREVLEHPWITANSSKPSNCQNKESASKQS
# [8] = biological target: T2, Transcription intermediary factor 1-alpha (Homo sapiens) (UniProt O15164)
# T2 sequence (whole entry): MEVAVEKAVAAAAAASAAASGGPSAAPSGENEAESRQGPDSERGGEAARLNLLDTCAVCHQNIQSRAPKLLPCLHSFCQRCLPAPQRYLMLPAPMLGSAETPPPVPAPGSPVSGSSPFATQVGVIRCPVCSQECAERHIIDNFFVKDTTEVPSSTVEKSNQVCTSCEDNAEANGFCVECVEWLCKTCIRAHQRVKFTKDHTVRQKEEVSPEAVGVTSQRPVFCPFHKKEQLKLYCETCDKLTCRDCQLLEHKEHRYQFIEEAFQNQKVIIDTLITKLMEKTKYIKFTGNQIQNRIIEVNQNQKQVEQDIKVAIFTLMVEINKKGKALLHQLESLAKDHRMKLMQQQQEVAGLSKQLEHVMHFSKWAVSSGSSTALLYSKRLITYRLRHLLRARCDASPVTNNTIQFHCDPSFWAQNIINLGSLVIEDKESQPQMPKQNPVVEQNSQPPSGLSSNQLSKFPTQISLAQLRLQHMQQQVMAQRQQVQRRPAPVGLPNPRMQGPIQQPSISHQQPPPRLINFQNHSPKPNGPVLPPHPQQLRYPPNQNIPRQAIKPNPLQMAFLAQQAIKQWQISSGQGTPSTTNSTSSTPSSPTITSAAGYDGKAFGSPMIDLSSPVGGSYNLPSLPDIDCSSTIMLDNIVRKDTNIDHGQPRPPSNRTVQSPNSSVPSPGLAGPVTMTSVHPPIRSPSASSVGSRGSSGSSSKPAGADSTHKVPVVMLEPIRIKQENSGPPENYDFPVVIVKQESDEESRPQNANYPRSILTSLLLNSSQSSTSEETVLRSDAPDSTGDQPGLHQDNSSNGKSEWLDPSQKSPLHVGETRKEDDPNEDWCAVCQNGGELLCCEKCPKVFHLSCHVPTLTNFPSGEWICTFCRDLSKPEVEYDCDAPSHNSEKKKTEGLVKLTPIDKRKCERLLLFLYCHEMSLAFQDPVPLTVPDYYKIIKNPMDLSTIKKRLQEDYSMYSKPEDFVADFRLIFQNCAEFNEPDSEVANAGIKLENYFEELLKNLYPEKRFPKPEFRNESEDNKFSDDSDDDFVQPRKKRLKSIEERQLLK
# Glycogen synthase kinase-3 beta (Homo sapiens), sequence (P49841 whole entry, looked up): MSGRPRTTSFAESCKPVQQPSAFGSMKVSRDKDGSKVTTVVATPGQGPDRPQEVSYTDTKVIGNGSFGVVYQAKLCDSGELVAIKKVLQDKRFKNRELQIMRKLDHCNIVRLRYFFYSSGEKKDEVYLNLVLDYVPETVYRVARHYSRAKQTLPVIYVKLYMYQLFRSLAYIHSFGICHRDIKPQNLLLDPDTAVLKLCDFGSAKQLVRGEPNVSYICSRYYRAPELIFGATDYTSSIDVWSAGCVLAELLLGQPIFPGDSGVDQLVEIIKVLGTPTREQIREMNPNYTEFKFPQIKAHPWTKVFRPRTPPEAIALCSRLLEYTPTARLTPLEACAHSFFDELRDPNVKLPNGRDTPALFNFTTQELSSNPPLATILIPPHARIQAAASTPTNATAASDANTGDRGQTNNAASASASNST
# Casein kinase I isoform delta (Homo sapiens), sequence (P48730 whole entry, looked up, canonical isoform): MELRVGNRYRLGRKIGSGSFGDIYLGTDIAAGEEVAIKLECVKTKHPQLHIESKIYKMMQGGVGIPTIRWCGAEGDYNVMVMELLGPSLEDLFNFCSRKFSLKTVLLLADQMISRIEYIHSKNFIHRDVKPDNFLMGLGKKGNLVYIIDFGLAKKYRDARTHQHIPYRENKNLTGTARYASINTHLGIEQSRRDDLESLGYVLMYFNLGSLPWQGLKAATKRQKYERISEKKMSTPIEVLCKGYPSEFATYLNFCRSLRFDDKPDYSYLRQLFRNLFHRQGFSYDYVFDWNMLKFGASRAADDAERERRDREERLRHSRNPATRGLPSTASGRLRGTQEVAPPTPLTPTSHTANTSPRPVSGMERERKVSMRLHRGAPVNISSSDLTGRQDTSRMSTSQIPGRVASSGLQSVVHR
# Tyrosine-protein kinase ABL1 (Homo sapiens), sequence (P00519 whole entry): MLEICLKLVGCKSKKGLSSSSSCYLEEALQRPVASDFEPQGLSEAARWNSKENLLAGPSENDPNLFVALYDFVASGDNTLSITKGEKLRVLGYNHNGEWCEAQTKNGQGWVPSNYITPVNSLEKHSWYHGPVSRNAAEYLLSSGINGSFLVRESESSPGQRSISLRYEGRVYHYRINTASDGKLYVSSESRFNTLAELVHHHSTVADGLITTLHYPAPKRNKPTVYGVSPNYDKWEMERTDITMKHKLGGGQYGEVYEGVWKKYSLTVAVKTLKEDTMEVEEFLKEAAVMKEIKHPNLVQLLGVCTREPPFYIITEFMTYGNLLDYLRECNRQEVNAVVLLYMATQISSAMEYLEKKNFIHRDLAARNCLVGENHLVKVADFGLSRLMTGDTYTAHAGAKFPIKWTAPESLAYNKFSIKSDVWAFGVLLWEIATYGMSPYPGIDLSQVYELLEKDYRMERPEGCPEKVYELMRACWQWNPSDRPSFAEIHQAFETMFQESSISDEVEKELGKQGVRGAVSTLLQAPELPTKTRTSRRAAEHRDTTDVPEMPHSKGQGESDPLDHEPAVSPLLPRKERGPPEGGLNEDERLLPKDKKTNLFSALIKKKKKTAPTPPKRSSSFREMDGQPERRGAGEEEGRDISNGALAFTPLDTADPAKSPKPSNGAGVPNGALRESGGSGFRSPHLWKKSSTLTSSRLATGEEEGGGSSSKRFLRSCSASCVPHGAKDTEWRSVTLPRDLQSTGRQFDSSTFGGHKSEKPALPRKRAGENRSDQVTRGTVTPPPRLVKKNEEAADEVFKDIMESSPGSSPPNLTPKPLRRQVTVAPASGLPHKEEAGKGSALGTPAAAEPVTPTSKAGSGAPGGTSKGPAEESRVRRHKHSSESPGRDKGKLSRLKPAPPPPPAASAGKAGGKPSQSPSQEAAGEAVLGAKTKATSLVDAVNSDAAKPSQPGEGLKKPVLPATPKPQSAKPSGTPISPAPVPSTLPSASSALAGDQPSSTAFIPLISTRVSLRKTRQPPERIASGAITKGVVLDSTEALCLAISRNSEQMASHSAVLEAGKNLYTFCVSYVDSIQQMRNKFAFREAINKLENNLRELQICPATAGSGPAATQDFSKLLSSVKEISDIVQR
# Mitogen-activated protein kinase 1 (Homo sapiens), sequence (P28482 whole entry): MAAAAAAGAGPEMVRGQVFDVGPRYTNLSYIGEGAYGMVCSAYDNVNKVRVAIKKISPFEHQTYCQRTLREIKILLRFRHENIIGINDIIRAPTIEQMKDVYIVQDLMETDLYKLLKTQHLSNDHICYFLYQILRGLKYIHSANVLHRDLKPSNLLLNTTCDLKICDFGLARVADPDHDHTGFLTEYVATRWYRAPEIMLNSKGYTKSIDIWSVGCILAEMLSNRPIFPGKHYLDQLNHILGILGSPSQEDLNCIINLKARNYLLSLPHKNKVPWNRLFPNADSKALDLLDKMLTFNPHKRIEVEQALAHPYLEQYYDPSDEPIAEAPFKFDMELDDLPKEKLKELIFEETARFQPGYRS
Structure (SMILES),ΔTm [1] [°C],ΔTm [2] [°C],ΔTm [3] [°C],ΔTm [4] [°C],ΔTm [5] [°C],ΔTm [6] [°C],ΔTm [7] [°C],ΔTm [8] [°C]
Cc1cc(/N=N/c2ccc(S(=O)(=O)Nc3ccccn3)cc2)c(N)cc1O,0.27,9,1.3,-0.2,-0.93,0.31,-2.28,1
CSCC[C@H](NC(=O)[C@H](CC(=O)O)NC(C)=O)C(=O)N[C@@H](CCC(N)=O)C(=O)N[C@H](C=O)CC(=O)O (Ac-DMQD-aldehyde),0.11,-1.14,-0.29,0.02,-0.48,-0.4,-1.16,-0.9
CCn1c(=O)c(C)cn(Cc2nnc(-c3ccc(F)c(OC)c3F)s2)c1=O,0.22,-0.83,0.23,0.22,0,-4.56,-2.75,-0.83
Nc1cc(F)ccc1NC(=O)c1ccc(CNC(=O)/C=C/c2cccnc2)cc1,0.72,-1.97,-0.55,0.17,-1.09,-3.81,-0.25,-1.2
Cc1[nH]nc(C(F)(F)F)c1Cc1sc2c(c1C(=O)N1C[C@](C)(O)CO1)c(=O)n(C)c(=O)n2C(C)C,0.25,1.76,1.15,-0.46,-0.31,0.35,-1.82,1.02
CC(=Cc1cc(C)ccc1C=C(C)C(=O)NC(=N)N)C(=O)N=C(N)N,0.75,-2.96,-0.11,0,-0.1,0.25,-2.39,-3.05
CCCSc1nc2c(c(=O)n1-c1ccccc1)SCC2,-0.05,1.58,-0.05,-0.11,-0.82,1.06,0.01,0.72
CN(CCCN1c2ccccc2CCc2ccccc21)CC(=O)c1ccc(Cl)cc1,-0.37,-0.08,0.04,-0.19,-0.11,0.76,-1.35,0.15
OC[C@H]1O[C@@H](c2ccc(Cl)c(Cc3ccc(O[C@H]4CCOC4)cc3)c2)[C@H](O)[C@@H](O)[C@@H]1O,0.58,-2.67,-0.08,-0.33,-0.36,0.5,-1.72,-0.73
Cc1nccn1CC1CCc2c(c3ccccc3n2C)C1=O (stereo unspecified),0.4,-1.31,-0.09,-0.21,-0.4,0.1,-1.95,0.35
CC(C)(O)c1ccc(-c2nc3c(F)cc(F)cc3c(=O)[nH]2)cc1,1.34,-1.77,-0.55,1.05,-2.12,-4.92,-0.15,-1.14
Nc1cccc(Nc2ncc(-c3ccc(Cl)cc3)o2)c1,9.33,0.39,9.01,0.43,7.51,0.54,6.87,-0.45
O=C(c1cccc(-c2ccc(-c3cn(C(=O)N4CCCCC4c4ccccc4)nn3)cc2)c1)N1CCCCC1 (stereo unspecified),1.85,11.3,0.3,0.93,-2.22,1.43,4.6,-0.32
O=C(COc1ccc(-c2oc3cc(O)c(C(=O)O)cc3c2C#Cc2cccc(Cl)c2)cc1)NC1CC1,0.23,-1.93,0.55,0.15,-0.41,-0.57,-0.11,-0.84
O=c1[nH]c(Oc2cnn(Cc3ccccc3)c2)nc2cnccc12,0.64,-2.42,0.14,-0.09,0.35,0.33,-1.07,0.34
CS(=O)(=O)c1ccc(-c2cnc(NCc3ccco3)n3cnnc23)cc1,0.92,-0.86,0.28,0.44,-2.03,0.02,0.67,-1.77
CNc1nccc(CN([C@H]2CC[C@H](N)CC2)S(=O)(=O)c2ccc(S(=O)(=O)N(Cc3ccc(Cl)cc3)C3CCCC3)cc2)n1,-0.6,-2,-0.02,-0.71,-0.62,-3.03,-2.32,0.19
OC1CN=C2c3ccn([C@@H]4O[C@H]([C@H](O)c5ccc(Cl)cc5)[C@@H](O)[C@H]4O)c3N=CN21 (stereo partly specified),0.73,-1.38,0.66,0.22,-0.73,0.16,-0.39,-1.14
N[C@](CCCCB(O)O)(CCN1CCCCC1)C(=O)O,0.12,2.02,1.3,-0.19,-0.19,0.26,-1.26,0.59
CCCCCCCCCCCCCC(=S)NCCCC[C@H](NC(=O)OCc1ccccc1)C(=O)Nc1ccccc1,0.75,2.49,1.43,0.13,0.6,0.45,-2.19,1.92
COc1ccc(N2CCN(C(=O)c3cc4c(s3)-c3ccccc3S(=O)(=O)C4)CC2)cc1,0.15,-2.04,0.12,-0.01,-0.71,0.36,-1.67,0.69
O=C1c2ccccc2C(=O)c2oc(-c3ccc(F)cc3)nc21,0.01,-1.84,-0.07,-0.12,-0.33,0.17,-2.4,-0.61
